From PubChem BioAssay AID504332 (National Center for Advancing Translational Sciences (NCATS), 2011)
The campaign covered roughly 350,000 compounds. About 31,000 (8.9%) were called active. Where a call stands in place of a potency, no number is given. Not shown: some 15% with an inconclusive outcome. The sample holds actives, similar compounds and a random draw of the others, so the mix is not that of the screen. Unmarked numbers belong to inactive results. The call rests on the fitted dose curve; in most records, active means well fitted inhibition curve with a large enough effect; inconclusive means small, poorly fitted or top-dose-only effect; inactive means no such curve, though single readings can be large or run the other way.
Further: nearly all actives have a fitted effect of over 75% in size.
Potency means the concentration at half of the fitted maximal effect.

These compounds were tested against Histone-lysine N-methyltransferase EHMT2 (Homo sapiens) (UniProt Q96KQ7) (assay: qHTS Assay for Inhibitors of Histone Lysine Methyltransferase G9a). Conditions: G9a H3K9 monomethylation, AlphaScreen, 2 h; series mostly up to 59 µM.
Chain of Histone-lysine N-methyltransferase EHMT2 (Homo sapiens) (Q96KQ7 913-1193 limits assumed): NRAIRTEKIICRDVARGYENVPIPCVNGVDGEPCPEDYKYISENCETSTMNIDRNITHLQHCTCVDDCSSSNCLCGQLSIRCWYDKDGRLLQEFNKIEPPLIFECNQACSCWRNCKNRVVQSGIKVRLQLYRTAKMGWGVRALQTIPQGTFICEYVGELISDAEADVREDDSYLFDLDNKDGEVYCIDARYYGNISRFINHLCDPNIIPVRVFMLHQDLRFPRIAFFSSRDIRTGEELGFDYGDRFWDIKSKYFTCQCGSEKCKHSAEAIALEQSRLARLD
Outline: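 G9a (20 nM) preincubated 15 min RT with compounds, then 500 nM biotinylated H3K9 peptide and 20 uM SAM added; 2 h RT reaction. Monomethyl-H3K9 product detected by AlphaScreen with anti-H3K9me1 antibody, streptavidin donor and anti-rabbit IgG acceptor beads.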
`O=C(CC(n1cncn1)C(Cl)(Cl)Cl)c1ccc([N+](=O)[O-])cc1` (centres undefined) was tested, and the Potency was 10 µM (active). With `COc1cc(C2CC(=O)N3CN(Cc4ccccc4)CSC3=C2C#N)ccc1OCc1ccccc1` (centres undefined) the Potency was 0.891 µM (active). With `CCCCCC(=O)Nc1ccc(C(=O)N/N=C/c2ccc([N+](=O)[O-])cc2)cc1` the Potency was “inactive”. For `Cc1ccc(S(=O)(=O)c2nc(-c3cccs3)oc2NCc2cccnc2)cc1`, the Potency was 25.1 µM (active). For `O=C(c1cc(C(=O)N2CCN(c3ccc(F)cc3)CC2)cc([N+](=O)[O-])c1)N1CCN(c2ccc(F)cc2)CC1`, the activity, negative = inhibition was 1.74% [at 0.501 µM]. With `CCOc1cccc2cc(-c3cn4c(n3)sc3cc(C)ccc34)c(=O)oc12` the Potency was “inactive”. For `O=c1[nH]c2cc(Br)ccc2n2cccc12`, the Potency was “inactive”. For `COc1cccc(NC(=O)CN(C)CC(=O)Nc2ccc3c(c2)CCC3)c1`, the Potency was “inactive”. With `CC1CN(C(=O)N2CCC(C(=O)NCc3cccs3)CC2)c2ccccc2O1` (centres undefined) the Potency was “inactive”. For `Cc1cccc(Cc2c(C)nc3nc(SCc4ccccc4Cl)nn3c2C)c1`, the Potency was “inactive”. In the case of `O=C(CC1N=C2c3ccccc3N=C(SCc3cccc(Cl)c3)N2C1=O)NCc1ccc2c(c1)OCO2` (centres undefined), the Potency is reported as “inactive”. With `COc1ccc(/C=C/c2noc(-c3ccccc3OC(C)=O)n2)cc1` the Potency was “inactive”. Compound `CN(C(=O)COC(=O)c1ccc(Br)o1)c1c(N)n(Cc2ccccc2)c(=O)[nH]c1=O` has an activity, negative = inhibition of -30.9% [at 0.501 µM]. With `CCC[C@H]1CCCC/C=C\CCCC(=O)OCCN1C(=O)OC(C)(C)C` the activity, negative = inhibition was 5.32% [at 2.33 µM]. In the case of `Cc1ccc(OCC(=O)NC(C)c2ccccc2)cc1C` (centres undefined), the Potency is reported as “inactive”. With `Cc1cccc(NC(=O)c2ccc3nsnc3c2)c1C` the Potency was “inactive”. For `CS/C(=C\C(=O)c1ccco1)Nc1ccccc1Cl`, the Potency was 50.1 µM (active). `COc1cc(C)cc(CN2CCC(Cc3ccccc3)CC2)c1O` gave an activity, negative = inhibition of -9.7% [at 2.33 µM]. `COc1ccc(CNC(=O)C(Cc2ccccc2)n2cccc2)cc1` (centres undefined) was tested, and the Potency was “inactive”. For `Cc1ccc2nc(-c3ccncc3)cc(C(=O)Nc3ccncc3)c2c1`, the Potency was “inactive”. With `CC1CCN(C(=O)Cn2c(=O)n(-c3ccc(Cl)cc3)c(=O)c3c4c(sc32)CCC4)CC1` the Potency was “inactive”. In the case of `Cn1c(=O)c2c(SCC(=O)NCC3CCCO3)nc(-c3ccccc3F)nc2n(C)c1=O` (centres undefined), the Potency is reported as “inactive”. `O=C(Nc1ccc2c(c1)OCO2)c1cc(-c2cccc(Cl)c2)on1` was tested, and the Potency was “inactive”. For `Cc1ccc(Nc2ccccc2N)cc1`, the Potency was “inactive”. With `COc1ccccc1/C=C/C1=NC(=C\N(C)C)/C(=O)O1` the Potency was “inactive”. In the case of `Cc1ccc(C(=O)Oc2ccc(C(=S)N3CCOCC3)cc2)cc1`, the activity, negative = inhibition is reported as 10.7% [at 2.33 µM]. `CO/N=C/c1ccc(N2CCN(C(=O)c3cccc(Cl)c3)CC2)c([N+](=O)[O-])c1` was tested, and the Potency was 14.1 µM (active). With `CC(C)Cn1c(C2CC(=O)N(c3ccccc3Cl)C2)nc2ccccc21` (centres undefined) the Potency was “inactive”. In the case of `CC(C)(COC(=O)Nc1ccccc1)COC(=O)Nc1ccccc1`, the activity, negative = inhibition is reported as -24.1% [at 2.33 µM]. In the case of `CC1(c2ccc3ccccc3c2)NC(=O)NC1=O` (centres undefined), the Potency is reported as “inactive”. With `Cc1ccc(C)n1C(Cc1ccccc1)C(=O)O` (centres undefined) the Potency was 35.5 µM (active). With `CCOc1ccc(N2C(=O)CN(c3cccc4ccccc34)C2=S)cc1` the Potency was “inactive”. `COc1ccccc1CSc1nc2ccccc2[nH]1` was tested, and the Potency was “inactive”. In the case of `O=C(C1CC1)N1CCN=C1SCc1ccc(Cl)cc1`, the Potency is reported as “inactive”. For `Cc1nc2ccc(S(=O)(=O)NC(C(=O)NCc3ccccc3Cl)C(C)C)cc2s1` (centres undefined), the Potency was “inactive”. `COc1ccc(N(Cc2cc3ccc(C)cc3[nH]c2=O)S(=O)(=O)c2ccccc2)cc1` showed an activity, negative = inhibition of 13.9% [at 102 µM]. `O=C(CN1CCSc2ccccc21)N1CCN(c2ccccc2)CC1` was tested, and the Potency was “inactive”. For `CCN(CC(=O)Nc1c(F)cccc1F)C(=O)c1ccc(-c2ccccc2)cc1`, the Potency was “inactive”. `COc1ccc(-c2cc(-c3nc(-c4cc(OC)c(OC)c(OC)c4)no3)[nH]n2)c(OC)c1` was tested, and the Potency was “inactive”. In the case of `CC1CC2C3CCC4=CC(=O)C=C[C@]4(C)[C@@]3(F)[C@@H](O)C[C@]2(C)[C@@]1(O)C(=O)CO` (some centres undefined), the Potency is reported as “inactive”. With `O=S(=O)(c1ccccc1)c1nc(-c2ccccc2)oc1NCCCN1CCOCC1` the activity, negative = inhibition was 5.12% [at 102 µM]. With `CC(=N\NC(=O)c1cc(Br)ccc1O)/C(=N/O)C(=O)Nc1ccccc1` the activity, negative = inhibition was 1.77% [at 102 µM]. In the case of `O=C(c1cn(-c2ccccc2)nc1-c1cccnc1)N1CCCCC1`, the Potency is reported as “inactive”. `O=C(NCCSc1ccccc1)c1ccco1` was tested, and the Potency was “inactive”. In the case of `CN1CCN(c2ccc(NC(=O)c3ccccc3)cc2)CC1`, the Potency is reported as “inactive”. `CC(C)(C)NC(=O)CSc1nc(-c2ccc(F)cc2)cc(C(F)(F)F)n1` was tested, and the Potency was “inactive”. In the case of `CN(C)S(=O)(=O)c1ccc(C(=O)N(Cc2cccnc2)c2nc3c(F)cc(F)cc3s2)cc1`, the Potency is reported as “inactive”. In the case of `Cc1c(CC(=O)N2CCN(C(=O)C3COc4ccccc4O3)CC2)c(=O)oc2c(O)c(O)ccc12` (centres undefined), the Potency is reported as 12.6 µM (active). `Cc1ccc2nc(-c3cccnc3)c(NC3CCCC3)n2c1` was tested, and the Potency was “inactive”. In the case of `CCOC(=O)c1cccc(NC(=O)C(Cc2ccccc2)NS(=O)(=O)c2cccc3nsnc23)c1` (centres undefined), the Potency is reported as “inactive”. With `Cc1ccc(Cn2cc(CCC(=O)NCc3ccc(OC(C)C)cc3)c3ccccc32)cc1` the Potency was “inactive”. `O=C(NCCCN1CCCCCC1)c1ccc(N2CCCC2=O)cc1` was tested, and the Potency was 22.4 µM (active). With `O=C(CSc1cccc[n+]1[O-])c1ccc(Cl)cc1` the Potency was 4.47 µM (active). `Nc1ccc2c3c(cccc13)C(=O)NC2=O` gave an activity, negative = inhibition of 29.3% [at 12.7 µM]. `CC1(C)NC(=O)N(CC(=O)N2CCN(S(=O)(=O)c3ccccc3F)CC2)C1=O` was tested, and the activity, negative = inhibition was 22.5% [at 12.7 µM]. `COc1cc(OC)cc(C(=O)NCC(=O)N2CCCCCCC2)c1` was tested, and the activity, negative = inhibition was 12.1% [at 12.7 µM]. In the case of `CCC(=O)/C=C1\Sc2ccccc2N1CC`, the Potency is reported as 50.1 µM (active). In the case of `O=C(NCC(c1ccc(Cl)cc1)N1CCOCC1)c1ccccc1F` (centres undefined), the Potency is reported as “inactive”. In the case of `Cn1c(-c2sccc2OCc2cccc(C(F)(F)F)c2)n[nH]c1=S`, the Potency is reported as 4.47 µM (active). `O=C1CC(c2cccc(Cl)c2)CC(O)=C1C=Nc1ccccc1` (centres undefined) was tested, and the Potency was “inactive”. In the case of `S=c1[nH]nc(-c2cccnc2)n1/N=C/C(Cl)=C\c1ccccc1`, the Potency is reported as 0.891 µM (active). `N#Cc1ccsc1NC(=O)CN1CCCCC1` was tested, and the Potency was “inactive”. `COCCN(CCOC)c1nc(N)c2c(N)nc3c(c2c1C#N)CC(=O)N3Cc1ccc(Cl)cc1` was tested, and the Potency was 17.8 µM (active). In the case of `CCC(C(=O)Nc1ccc(C(C)C)cc1)c1ccccc1` (centres undefined), the Potency is reported as “inactive”. For `COC(=O)C1=C(C)N(C(C)c2ccccc2)C(=O)/C1=C\c1ccco1` (centres undefined), the Potency was 35.5 µM (active). In the case of `COc1cc2c(cc1O)[C@H](Cc1ccc(Oc3cc(C[C@@H]4NCCc5cc(OC)c(O)cc54)ccc3O)cc1)NCC2`, the Potency is reported as 12.6 µM (active). `COc1ccccc1N1CCN(C(=O)C2Cc3ccccc3CN2C(=O)c2ccco2)CC1` (centres undefined) was tested, and the Potency was “inactive”. For `COc1ccc2ncc3c(-c4ccc(C)c(C)c4)nn(CC(=O)NC4CCCC4)c3c2c1`, the Potency was “inactive”. With `COc1cccc(NC(=O)C(=O)NCC(c2ccc3c(c2)OCO3)N2CCN(C)CC2)c1` (centres undefined) the Potency was “inactive”. With `Cc1ccc(CNC(=O)COc2ccc3c(c2)CCC3)cc1` the Potency was “inactive”. For `Cc1cc(C(=O)COc2ccc(Br)cc2F)c(C)n1C1CC1`, the Potency was “inactive”. For `Cc1ccccc1-n1c(SCC(=O)NCc2cccs2)nnc1-c1ccncc1`, the Potency was “inactive”. With `CCc1nc2c(cnn2-c2ccc(C)cc2)c(=O)n1-c1ccc(C)cc1` the Potency was “inactive”. With `Cc1cc(CN(C)C(=O)c2cc(COc3ccc(C)c(C)c3)on2)n[nH]1` the activity, negative = inhibition was 25.5% [at 102 µM]. `CC(C)(C)c1ccc(S(=O)(=O)N2CCN(C(=O)c3ccc4c(c3)C(=O)N(Cc3ccncc3)C4=O)CC2)cc1` showed an activity, negative = inhibition of -9.64% [at 102 µM]. In the case of `CNC(=O)NC(=O)CSc1nnc(-c2ccc(F)cc2)n1CC1CCCO1` (centres undefined), the Potency is reported as “inactive”. In the case of `CCN(/N=C/c1ccc(N(C)C)cc1)c1nc2ccccc2[nH]1`, the Potency is reported as 2.82 µM (active). In the case of `COc1ccc(S(=O)(=O)/N=C2\C=C(NS(=O)(=O)c3ccccc3)C(=O)c3ccccc32)cc1`, the Potency is reported as 8.91 µM (active). In the case of `O=C(CN(C(=O)CNC(=O)c1cccs1)c1cccc(F)c1)NC1CCCCC1`, the Potency is reported as “inactive”. In the case of `CN(C)CCN(Cc1ccccc1)S(=O)(=O)c1csc(C(N)=O)c1`, the Potency is reported as “inactive”. In the case of `CC(C)N(C(=O)CSc1nnc(NC2CC2)s1)c1ccccc1`, the activity, negative = inhibition is reported as -6.53% [at 0.501 µM]. For `Cc1ccc(S(=O)(=O)N[C@@H](Cc2ccccc2)C(=O)N2CCC(C(=O)N[C@H](C(=O)O)C(C)O)CC2)cc1` (some centres undefined), the activity, negative = inhibition was 1.01% [at 102 µM]. For `S=C(NCc1ccco1)NCc1ccccc1Cl`, the Potency was “inactive”. Compound `CC(=O)NS(=O)(=O)c1ccc(NC(=S)NC(=O)C(C)(C)C)cc1` has an activity, negative = inhibition of -14.5% [at 0.501 µM]. With `O=C(CNC(=O)c1ccc(Cl)cc1Cl)NCC(=O)Nc1ccccc1N1CCOCC1` the Potency was 89.1 µM (active). `Clc1ccc(CSc2nncn3c2cc2occc23)cc1` was tested, and the Potency was 12.6 µM (active). In the case of `CCOc1ccc(CNCc2c(C(=O)O)c(C)n(Cc3cccc(OC)c3)c2C)cc1OC`, the Potency is reported as “inactive”. In the case of `COc1ccc(CNc2ccc3c(c2)CCC3)cc1OC`, the Potency is reported as 39.8 µM (active). `O=C(Cc1ccc(S(=O)(=O)N2CCOCC2)s1)NCCOc1ccccc1F` was tested, and the activity, negative = inhibition was -25.9% [at 12.7 µM]. With `CN(C)C(=O)c1nc2ccc(Cl)cn2c1CN1CCN(c2ncccn2)CC1` the Potency was “inactive”. With `Cc1ccc(S(=O)(=O)c2c(Nc3cccc(Cl)c3)sc(C(=O)c3ccc4c(c3)OCO4)c2N)cc1` the Potency was “inactive”. `COc1ccc(-n2c(=O)c3ccccc3n(Cc3ccccc3Cl)c2=O)cc1` was tested, and the Potency was “inactive”. For `O=C(NCc1ccc(Cl)cc1)c1cc2c(nc3sccn32)s1`, the Potency was 35.5 µM (active). `Cc1ccccc1-c1nnc(SCC(=O)NCc2ccc3c(c2)OCO3)n1C` was tested, and the activity, negative = inhibition was -10.1% [at 12.7 µM].
